Results as given in PubChem BioAssay (NCI).
Compounds without any hit were thinned out: in the full panel of roughly 79,000, 15% have a hit. Active and inactive are the calls of the source. Cut-off read from the data, not from the text of the source: active = growth inhibition above about 70%; inactive = the rest.

Legend:
[1] = NCI Yeast Anticancer Drug Screen. Data for the wt1 strain (AID 149);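 note: 0% = growth of vehicle-treated wt1 cultures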; conditions: S. cerevisiae wt1 strain (SPY 50644) growth inhibition, stronger effect = higher value
Method in brief: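 Using yeast strain wt1, compound-induced growth inhibition was determined against vehicle-treated cultures.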

[2] = NCI Yeast Anticancer Drug Screen. Data for the rad50EPP+ strain (AID 151);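 note: 0% = growth of vehicle-treated control cultures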; conditions: S. cerevisiae rad50 mutant strain, stronger effect = higher value
Method in brief: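 Exposing the rad50EPP+ strain to each compound, growth was compared with vehicle-only cultures to give inhibition.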

[3] = NCI Yeast Anticancer Drug Screen. Data for the mgt1 strain (AID 153); conditions: S. cerevisiae mgt1 mutant growth inhibition, stronger effect = higher value
Method in brief: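 Genetically defined yeast (mgt1) treated with compound; inhibition of growth expressed against vehicle-treated controls.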

[4] = NCI Yeast Anticancer Drug Screen. Data for the rad50 strain (AID 155);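 note: 0% = growth of vehicle-only cultures of the same strain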; conditions: S. cerevisiae rad50 strain growth inhibition, stronger effect = higher value
Method in brief: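 Relative growth inhibition (compound vs vehicle) was measured in yeast with a defined repair-gene alteration.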

[5] = NCI Yeast Anticancer Drug Screen. Data for the mec2-1 strain (AID 157); conditions: S. cerevisiae mec2-1 strain, stronger effect = higher value
Method in brief: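 Readout is yeast growth inhibition, normalised to vehicle-treated controls, in the mec2-1 strain exposed to compound.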

[6] = NCI Yeast Anticancer Drug Screen. Data for the rad14 strain (AID 159);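 note: 0% = growth of vehicle-treated control cultures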; conditions: S. cerevisiae rad14 strain growth inhibition, stronger effect = higher value
Method in brief: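 Screen for anticancer potential: a yeast strain altered in DNA damage repair is grown with compound, and reduced growth is quantified against vehicle controls.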

[7] = NCI Yeast Anticancer Drug Screen. Data for the sgs1 mgt1 strain (AID 161);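 note: 0% = growth of cultures given vehicle only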; conditions: S. cerevisiae sgs1 mgt1 strain, stronger effect = higher value
Method in brief: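 Compounds are added to genetically altered yeast, and growth is compared with cultures given vehicle alone to give percent inhibition.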

[8] = NCI Yeast Anticancer Drug Screen. Data for the CLN2oe strain (AID 163);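 note: 0% = growth of vehicle-only control cultures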; conditions: S. cerevisiae CLN2oe strain, stronger effect = higher value
Method in brief: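 Values reflect how much compound exposure reduced yeast growth, referenced to vehicle-exposed cells. Assay organism is a strain with a defined genetic change affecting cell-cycle control.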

[9] = NCI Yeast Anticancer Drug Screen. Data for the cln2 rad14 strain (AID 165);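 note: 0% = growth equal to vehicle treated cultures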; conditions: S. cerevisiae cln2 rad14 strain, stronger effect = higher value
Method in brief: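 Relative to vehicle controls, growth inhibition of compound-treated cln2 rad14 yeast was recorded.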

[10] = NCI Yeast Anticancer Drug Screen. Data for the bub3 strain (AID 167); conditions: S. cerevisiae bub3 mutant strain, stronger effect = higher value
Method in brief: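 Screening used yeast with an engineered genetic alteration affecting cell cycle control. Compound-exposed cultures were compared with vehicle cultures, and reduced growth was taken as inhibition.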

[11] = NCI Yeast Anticancer Drug Screen. Data for the wt2 strain (AID 169);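 note: 0% = growth of vehicle-treated yeast cultures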; conditions: S. cerevisiae wt2 strain growth inhibition, stronger effect = higher value
Method in brief: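 Values express reduction in yeast growth under compound treatment, referenced to vehicle-treated cells.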

[12] = NCI Yeast Anticancer Drug Screen. Data for the mlh1 strain (AID 171);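 note: 0% = growth of vehicle-treated control cultures of the same strain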; conditions: S. cerevisiae mlh1 strain growth inhibition, stronger effect = higher value
Method in brief: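 Steps: expose the defined-mutant yeast strain to compound; expose a parallel culture to vehicle; measure growth; express compound effect as inhibition relative to the vehicle culture.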

[13] = NCI Yeast Anticancer Drug Screen. Data for the sgs1 strain (AID 173);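 note: 0% = growth of vehicle-only control cultures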; conditions: S. cerevisiae sgs1 mutant, stronger effect = higher value
Method in brief: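 Treat defined-mutant yeast with compound; measure growth; calculate inhibition relative to vehicle-treated cells.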

[14] = NCI Yeast Anticancer Drug Screen. Data for the mlh1 rad18 strain (AID 175); conditions: S. cerevisiae mlh1 rad18 strain growth inhibition, stronger effect = higher value
Method in brief: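 Test agents were incubated with a yeast strain of defined genotype (DNA damage repair defect). Inhibition of growth was derived by comparison with vehicle-exposed cultures.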

[15] = NCI Yeast Anticancer Drug Screen. Data for the rad18 strain (AID 177); conditions: S. cerevisiae rad18 mutant growth inhibition, stronger effect = higher value
Method in brief: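 A genetically defined yeast mutant impaired in DNA damage repair was treated with test compounds, then its growth was measured against cultures receiving vehicle alone.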

[16] = at 5.0 µM (retest, dose inferred, filed as 0.5)
[17] = at 50.0 µM (retest, dose inferred, filed as 5.0)

Measured: growth inhibition

c1cncc(C(Nc2cccc3cccnc23)Nc2cccc3cccnc23)c1
inactive: [1]; at 1.2 µM 0% | [1]; at 3.7 µM 0% | [1]; at 11.0 µM 1% | [1]; at 33.0 µM 2% | [1]; at 100.0 µM 0% | [2]; at 1.2 µM 1% | [2]; at 3.7 µM 14% | [2]; at 11.0 µM 31% | [2]; at 33.0 µM 47% | [2]; at 100.0 µM 55% | [3]; at 1.2 µM 4% | [3]; at 3.7 µM 1% | [3]; at 11.0 µM 3% | [3]; at 33.0 µM -70% | [3]; at 100.0 µM -45% | [4]; at 1.2 µM -103% | [4]; at 3.7 µM 52% | [4]; [16] 25% | [4]; at 11.0 µM 61% | [4]; [17] 44% | [5]; at 1.2 µM 2% | [5]; at 3.7 µM 1% | [5]; [16] -26% | [5]; at 11.0 µM 5% | [5]; at 33.0 µM 12% | [5]; [17] -2% | [5]; at 50.0 µM 44.8% | [5]; at 100.0 µM 15% | [6]; at 1.2 µM 0% | [6]; at 3.7 µM 9% | [6]; at 11.0 µM 15% | [6]; at 33.0 µM 25% | [6]; at 100.0 µM 47% | [7]; [16] 28% | [7]; [17] 53% | [7]; at 50.0 µM 54.4% | [8]; at 1.2 µM 6% | [8]; at 3.7 µM 3% | [8]; at 11.0 µM 3% | [8]; at 33.0 µM 3% | [8]; at 100.0 µM 2% | [9]; [16] 1% | [9]; [17] 6% | [9]; at 50.0 µM 27.9% | [10]; at 1.2 µM 1% | [10]; at 3.7 µM 4% | [10]; [16] -10% | [10]; at 11.0 µM -7% | [10]; at 33.0 µM -11% | [10]; [17] -12% | [10]; at 50.0 µM -13.8% | [10]; at 100.0 µM -8% | [11]; at 1.2 µM 0% | [11]; at 3.7 µM 9% | [11]; at 11.0 µM 0% | [11]; at 33.0 µM 2% | [11]; at 100.0 µM -1% | [12]; at 1.2 µM 3% | [12]; at 3.7 µM 1% | [12]; at 11.0 µM 1% | [12]; at 33.0 µM 4% | [12]; at 100.0 µM 2% | [13]; at 1.2 µM 11% | [13]; at 3.7 µM 39% | [13]; at 11.0 µM 59% | [13]; at 33.0 µM 64% | [13]; at 100.0 µM 62% | [14]; [16] 25% | [14]; [17] 40% | [15]; at 1.2 µM 36%
active: [4]; at 33.0 µM 76% | [4]; at 50.0 µM 75.8% | [4]; at 100.0 µM 81% | [14]; at 50.0 µM 77.2% | [15]; at 3.7 µM 89% | [15]; at 11.0 µM 92% | [15]; at 33.0 µM 94% | [15]; at 100.0 µM 94%
